PubChem BioAssay (NCATS)
“And” between values parts separate entries of the source, which are not always exact repeats. Equal entries are not always repeated. Inconclusive results are not listed. For some assays here: Measured potencies and affinities stand elsewhere. The source made the active and inactive calls.

Experiments:
[1] = qHTS profiling of the MIPE4 collection as inhibitors of Plasmodium falciparum (3D7) proliferation (AID 743344);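 note: scaled between DMSO vehicle wells and 0.29 µM artemisinin as full inhibition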; conditions: P. falciparum 3D7 in erythrocytes, SYBR Green DNA fluorescence, 72 h; at 28.5 µM unless noted
Procedure, shortened: (§1)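 Erythrocytes infected with P. falciparum (0.3% parasitemia, 2.5% hematocrit) incubated with compounds 72 h at 37 C, 5% CO2. Lysis with saponin/Triton buffer containing SYBR Green I, overnight at room temperature in the dark; DNA fluorescence (485/535 nm) normalised to 0.29 uM artemisinin and DMSO.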

[2] = qHTS profiling of the MIPE4 collection as inhibitors of Plasmodium falciparum (HB3) proliferation (AID 743347);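 note: plate controls were DMSO vehicle wells for no effect and artemisinin wells for full effect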; conditions: P. falciparum HB3 in erythrocytes, SYBR Green DNA, 72 h; at 28.5 µM unless noted
Procedure, shortened: as §1

[3] = Ebola virus entry assay, green fluorescence channel
[4] = Ebola virus entry assay, blue channel fluorescence
[5] = qHTS Assay for Identifying Gametocytocidal Compounds (AID 743244; active = well fitted curve in the direction sought with a large enough effect; an effect the other way counts as inactive or inconclusive;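 note: % is set by controls: 0 for no effect and ±100 for the full control effect; actives lower the fluorescent signal which means gametocytes are killed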); conditions: P. falciparum 3D7 stage III-V gametocytes, alamarBlue, 72 h; max response: stronger effect = lower value
Procedure, shortened: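 In this qHTS viability screen, late-stage 3D7 gametocytes are incubated with compound for 72 h, then with alamarBlue for 24 h; reduced resorufin fluorescence marks killing.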

[6] = qHTS profiling of the MIPE4 collection as inhibitors of Plasmodium falciparum (DD2) proliferation (AID 743345); conditions: P. falciparum Dd2 in erythrocytes, SYBR Green DNA, 72 h; at 28.5 µM unless noted
Procedure, shortened: as §1

[7] = qHTS profiling of the MIPE4 collection as inhibitors of Plasmodium falciparum (DD2) proliferation (Rep 2) (AID 743346); conditions: P. falciparum Dd2 in erythrocytes, SYBR Green DNA, 72 h; at 28.5 µM unless noted
Procedure, shortened: as §1

[8] = qHTS for compounds that reverse cellular toxicity of Amyloid beta (A-beta) peptide in yeast: LOPAC Validation Assay (AID 720559; active = well fitted curve in the direction sought with a large enough effect; an effect the other way counts as inactive or inconclusive;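 note: plate controls were DMSO for no effect and equimolar ferric chloride plus clioquinol rescue for full effect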)
Procedure, shortened: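 Activity is expressed relative to DMSO and an equimolar ferric chloride/clioquinol mix. Compounds were pinned into medium with A-beta-expressing yeast, grown 48 hr at 30 C, then read by absorbance at 600 nm.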

[9] = qHTS for Activators of Parkin Expression: LOPAC Validation Assay (FLuc Reporter) (AID 720573; active = well fitted curve in the direction sought with a large enough effect; an effect the other way counts as inactive or inconclusive;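 note: 0% = DMSO and 100% = positive control compounds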)
Procedure, shortened: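 A neuronal cell line harbouring FLuc and NLuc reporters behind the Parkin promoter was exposed to compounds for 24 h. Firefly luciferase signal, measured after 10 min with detection reagent, was scaled to DMSO and positive-control wells.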

[10] = molecular target: T1, Hexokinase-4 (Homo sapiens) + Glucokinase regulatory protein (Homo sapiens) (UniProt P35557+Q14397); test: qHTS assay for inhibitors of recombinant human GCK-GKRP interaction: Diaphorase-coupled assay (AID 743205; active = well fitted curve in the direction sought with a large enough effect; an effect the other way counts as inactive or inconclusive)
T1 sequence (P35557 whole entry, looked up): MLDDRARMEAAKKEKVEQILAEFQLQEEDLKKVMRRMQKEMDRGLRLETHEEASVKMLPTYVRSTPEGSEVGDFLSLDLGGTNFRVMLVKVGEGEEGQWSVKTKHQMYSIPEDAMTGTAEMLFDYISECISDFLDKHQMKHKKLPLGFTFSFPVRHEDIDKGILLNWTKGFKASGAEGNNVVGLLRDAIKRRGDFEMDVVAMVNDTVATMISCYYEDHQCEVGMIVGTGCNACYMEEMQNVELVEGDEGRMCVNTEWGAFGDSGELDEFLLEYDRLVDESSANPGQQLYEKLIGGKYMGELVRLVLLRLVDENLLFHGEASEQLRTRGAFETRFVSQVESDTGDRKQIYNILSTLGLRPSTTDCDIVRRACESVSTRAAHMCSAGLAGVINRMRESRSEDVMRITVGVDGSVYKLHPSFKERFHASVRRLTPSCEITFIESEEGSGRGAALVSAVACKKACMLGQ
T1 sequence (Q14397 whole entry, looked up): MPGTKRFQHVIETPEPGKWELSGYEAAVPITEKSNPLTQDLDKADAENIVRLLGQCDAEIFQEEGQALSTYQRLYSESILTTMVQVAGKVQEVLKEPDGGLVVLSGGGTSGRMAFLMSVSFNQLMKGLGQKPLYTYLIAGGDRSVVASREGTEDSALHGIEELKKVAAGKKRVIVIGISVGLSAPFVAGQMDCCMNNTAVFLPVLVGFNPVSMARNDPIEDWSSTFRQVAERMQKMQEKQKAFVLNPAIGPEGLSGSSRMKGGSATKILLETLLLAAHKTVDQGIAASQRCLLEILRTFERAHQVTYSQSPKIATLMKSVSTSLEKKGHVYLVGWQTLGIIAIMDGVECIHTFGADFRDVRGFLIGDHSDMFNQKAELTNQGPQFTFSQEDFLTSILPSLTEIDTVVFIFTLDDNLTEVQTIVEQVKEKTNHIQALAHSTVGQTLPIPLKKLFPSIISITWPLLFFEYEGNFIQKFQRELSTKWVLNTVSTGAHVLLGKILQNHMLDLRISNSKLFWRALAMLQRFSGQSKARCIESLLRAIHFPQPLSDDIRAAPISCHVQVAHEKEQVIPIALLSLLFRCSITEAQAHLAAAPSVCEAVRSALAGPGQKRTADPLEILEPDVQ
Procedure, shortened: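 Inhibitors of the GCK–GKRP complex relieve GKRP suppression of GCK, detected through a G6PDH–diaphorase cascade reducing resazurin. Human GST-GCK and FLAG-GKRP are used at 10 nM with 5 mM glucose and 0.4 mM ATP.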

[11] = molecular target: T1, Hexokinase-4 (Homo sapiens) + Glucokinase regulatory protein (Homo sapiens); test: qHTS assay for inhibitors of recombinant human GCK-GKRP interaction: ADP-Glo assay (AID 743206; active = well fitted curve in the direction sought with a large enough effect; an effect the other way counts as inactive or inconclusive;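 note: plate controls were DMSO plus enzyme for no effect and no enzyme for full effect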)
Procedure, shortened: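 GST-GCK and FLAG-GKRP (15 nM each in the dispensed mix, with 2 uM S6P) react with 0.4 mM ATP and 5 mM glucose (final) in Hepes pH 7.6 for 60 min at room temperature. ADP is measured by ADP-Glo luminescence.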

[12] = molecular target: T1, Hexokinase-4 (Homo sapiens) + Glucokinase regulatory protein (Homo sapiens); test: qHTS assay for inhibitors of recombinant human GCK-GKRP interaction: HTRF assay (AID 743207; active = well fitted curve in the direction sought with a large enough effect; an effect the other way counts as inactive or inconclusive;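 note: 0% = DMSO with GCK present and -100% = DMSO wells lacking GCK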)
Procedure, shortened: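 Steps: dispense GCK–GKRP complex (5 nM each, GST- and FLAG-tagged) with 2 uM S6P; pin in compounds; add XL665/Eu-cryptate-labelled antibodies; incubate 60 min at room temperature; read time-resolved FRET at 665 and 615 nm.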
Throughout, for efficacy: 0% is about no effect.

Nc1nc(F)nc2c1ncn2[C@@H]1O[C@H](CO)[C@@H](O)[C@@H]1O
parasite growth, % of DMSO control [1]: 31%
growth, % of control [2]: 81.8%
efficacy [3]: 16.7% (inactive)
outcome [4]: inactive

CN(C)[C@@H]1C(=O)C(C(N)=O)=C(O)[C@@]2(O)C(=O)C3=C(O)c4c(O)cccc4[C@@](C)(O)[C@H]3C[C@@H]12
max response [5]: 8.32% (inactive)
parasite growth, % of DMSO control [1]: 28.7%
parasite growth remaining, % of DMSO control (lower = more inhibition) [6]: 39.9%
parasite growth, % of control (lower = inhibition) [7]: 30.2%
growth, % of control [2]: 32.8%
efficacy [3]: 106% (inactive)
outcome [4]: inactive

OC(Cn1cncn1)(Cn1cncn1)c1ccc(F)cc1F
parasite growth, % of DMSO control [1]: 95.6%
parasite growth, % of control (lower = inhibition) [7]: 88.1%
growth, % of control [2]: 103%
efficacy [3]: -11.5% (inactive)
outcome [4]: inactive

CCN(C)C(=O)Oc1cccc([C@H](C)N(C)C)c1
parasite growth, % of DMSO control [1]: 92%
parasite growth, % of control (lower = inhibition) [7]: 69.6%
growth, % of control [2]: 82.1%
efficacy [3]: 11.7% (inactive)
outcome [4]: inactive

CC(C)CC(N(C)C)C1(c2ccc(Cl)cc2)CCC1 (stereo not given)
max response [5]: 6.63% (inactive)
parasite growth, % of DMSO control [1]: 90.3%
parasite growth remaining, % of DMSO control (lower = more inhibition) [6]: 99.9%
parasite growth, % of control (lower = inhibition) [7]: 137%
growth, % of control [2]: 105%
efficacy [3]: -28.7% (inactive)
outcome [4]: inactive

CC[C@@H](CO)NC(=O)[C@@H]1C=C2c3cccc4[nH]cc(c34)C[C@H]2N(C)C1
outcome [8]: inactive
outcome [9]: inactive
outcome [10]: inactive
outcome [11]: inactive
outcome [12]: inactive
efficacy [3]: -16.2% (inactive)

O=P1(NCCCl)OCCCN1CCCl (stereo not given)
max response [5]: 4.6% (inactive)
parasite growth, % of DMSO control [1]: 62.8%
parasite growth remaining, % of DMSO control (lower = more inhibition) [6]: 97.2%
parasite growth, % of control (lower = inhibition) [7]: 110%
growth, % of control [2]: 107%
efficacy [3]: 14.4% (inactive)
outcome [4]: inactive

CN1C[C@H](CNC(=O)OCc2ccccc2)C[C@@H]2c3cccc4c3c(cn4C)C[C@H]21
outcome [8]: inactive
outcome [9]: inactive
outcome [10]: inactive
outcome [11]: inactive
outcome [12]: inactive
max response [5]: -4.3% (inactive)
efficacy [3]: 74.4% (inactive)

Cc1nc2n(c(=O)c1CCN1CCC(c3noc4cc(F)ccc34)CC1)CCCC2
parasite growth, % of DMSO control [1]: 38.3%
parasite growth remaining, % of DMSO control (lower = more inhibition) [6]: 70.5%
parasite growth, % of control (lower = inhibition) [7]: 48.7%
growth, % of control [2]: 60.5%
efficacy [3]: 54.5% (inactive)
outcome [4]: inactive

CCC1(C2=NCCN2)Cc2ccccc2O1 (stereo not given)
outcome [8]: inactive
outcome [9]: inactive
outcome [10]: inactive
outcome [11]: inactive
outcome [12]: inactive
max response [5]: -5.65% (inactive) and 15.9% (inactive)
efficacy [3]: 28% (inactive)

NP(N)(=O)NC(=O)c1ccc(F)cc1
max response [5]: -2.45% (inactive)
efficacy [3]: -25% (inactive)

CN1C(=S)CN=C(c2ccccc2)c2cc(Cl)ccc21
max response [5]: -6.22% (inactive)
efficacy [3]: 37% (inactive)
